Measured values from PubChem BioAssay AID1866 (The Scripps Research Institute Molecular Screening Center, 2009).
About 40 (3%) of roughly 1,300 compounds were called active.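 Rule for the calls: active = inhibition above that campaign's mean inhibition plus 3 SD (cut at about 0.46% in these data); inactive = the rest.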 Only a sample is shown.

Target: Beta-lactamase TEM (Escherichia coli) (UniProt P62593)
Test: TEM-1 serine beta-lactamase inhibitors, counter-screen for VIM-2 inhibitor project, biochemical, epi-absorbance, HTS (AID 1866);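 note: 0% = TEM-1 with DMSO and 100% = TEM-1 with 100 µM potassium clavulanate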
Conditions: Purified TEM-1, nitrocefin hydrolysis, epi-absorbance fluorescence; at 5.6 µM; stronger effect = higher value

Chain of Beta-lactamase TEM (Escherichia coli) (P62593 whole entry, looked up): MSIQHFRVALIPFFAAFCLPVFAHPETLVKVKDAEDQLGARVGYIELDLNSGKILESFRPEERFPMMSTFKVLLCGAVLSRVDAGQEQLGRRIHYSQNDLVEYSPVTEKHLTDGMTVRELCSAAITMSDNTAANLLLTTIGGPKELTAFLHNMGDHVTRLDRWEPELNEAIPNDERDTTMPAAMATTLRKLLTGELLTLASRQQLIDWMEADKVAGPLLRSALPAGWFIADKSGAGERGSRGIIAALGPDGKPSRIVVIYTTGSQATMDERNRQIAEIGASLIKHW

Row | SMILES | inhibition
1 | COc1ccc(CCn2c(=N)c(C(=O)NCC3CCCO3)cc3c(=O)n4cccc(C)c4nc32)cc1OC (configuration not stated) | -5.02% (inactive)
2 | Cc1nc2ccccc2c2oc(C(=O)NCCCN3CCC(C)CC3)cc12 | -6.75% (inactive)
3 | CNC(=O)c1ccsc1NC(=O)c1ccc(S(=O)(=O)N2CCOCC2)cc1 | -7.75% (inactive)
4 | Fc1ccc(-c2ccc(CNCc3ccccn3)o2)cc1Cl | -5.72% (inactive)
5 | CCN(CC)c1ccc2cc(C(N)=O)/c(=N\NC(=O)c3ccncc3)oc2c1 | -8.43% (inactive)
6 | O=C(COc1cc2oc(=O)c3c(c2cc1Cl)CCC3)NCCCN1CCOCC1 | -0.53% (inactive)
7 | CCN1CCN(CCNC(=O)c2ccc3c(c2)NC(=O)/C(=C\c2ccc(OC)c(OC)c2)S3)CC1 | -9.31% (inactive)
8 | COc1ccc(-c2nn3c(-c4ccccc4)nnc3s2)cc1OC | -11.4% (inactive)
9 | CCOC(=O)N1CCN(C(=O)C2CCN(c3ncnc4c3sc3cccc(F)c34)CC2)CC1 | -5.6% (inactive)
10 | CCN(CC)CCOc1ccc2c(c1)C(=NNC(=O)c1ccccn1)c1cc(OCCN(CC)CC)ccc1-2 | -8.91% (inactive)
11 | COc1ccc(Nc2cc(C)nc(-n3nc(C)cc3C)n2)cc1 | -7.46% (inactive)
12 | NC(=O)C1CCN(C(=O)COc2ccc3c4c(c(=O)oc3c2)CCC4)CC1 | -5.63% (inactive)
13 | Cn1c(-c2sccc2OCc2cccc(C(F)(F)F)c2)n[nH]c1=S | -7.73% (inactive)
14 | CCOc1cc(/C=C2\SC(N3CCCCC3)=NC2=O)ccc1O | -8.67% (inactive)
15 | COC(=O)c1c(NC(=O)c2ccc(S(=O)(=O)N3CCOCC3)cc2)sc2c1CCN(C(C)C)C2 | -6.47% (inactive)
16 | Cc1ccc(Cl)cc1-c1ccc(/C=N/n2cnnc2)o1 | -6.18% (inactive)
17 | CCN1CCCC1CNC(=O)c1cc2c(=O)n(C)c3ccccc3c2n1C (configuration not stated) | -6.31% (inactive)
18 | COc1ccc(Cc2nnc(NS(=O)(=O)Cc3ccccc3)s2)cc1 | -3.28% (inactive)
19 | Cc1cc(NCc2ccco2)n2c(nc3ccccc32)c1C#N | -6.6% (inactive)
20 | CC(=O)c1ccc(-c2ccc(Cn3c(C)nc4cc(N)c(C)nc43)cc2)cc1 | -6.56% (inactive)
21 | CC(NS(=O)(=O)c1ccccc1)c1n[nH]c(=S)n1-c1ccccc1 (configuration not stated) | -5.56% (inactive)
22 | O=C1Nc2cc(C(=O)N3CCC(N4CCCCC4)CC3)ccc2S/C1=C\c1ccccc1 | -5.79% (inactive)
23 | CCc1cc(=O)oc2cc(C)cc(OCC(=O)N3CCC[C@@H]3C(=O)O)c12 | -5.9% (inactive)
24 | O=C(NC(=S)Nc1ccccc1C(=O)O)c1ccc(-c2ccc(Br)cc2)o1 | -8.31% (inactive)
25 | CN(C)CCNc1ccc(-c2n[nH]c(=O)c3ccccc23)cc1[N+](=O)[O-] | -7.17% (inactive)
26 | Cc1cc(-c2ccc(/C=N/n3cnnc3)o2)c([N+](=O)[O-])cc1C | -5.24% (inactive)

Row | SMILES | inhibition
27 | C=CCn1c(-c2ccccc2OCC)n[nH]c1=S | -3.6% (inactive)
28 | CC(C)(C)CC(=O)Nc1nnc(SCC(=O)NCc2cccs2)s1 | -5.92% (inactive)
29 | CCOc1cc(/C=C2\SC(N3CCCC(C)C3)=NC2=O)ccc1O (configuration not stated) | -1.56% (inactive)
30 | O=c1[nH]c(-c2ccccc2)c(-c2ccccc2)[nH]1 | -4.67% (inactive)
31 | COc1nc(N=C(N)N)nc2c(C)cccc12 | -4.69% (inactive)
32 | CN1CCN(c2ccc(NC(=O)c3ccc4c(c3)[nH]c(=O)n4Cc3ccc(F)cc3)cc2)CC1 | -7.55% (inactive)
33 | CC1CCCC(C)N1CCCNC(=O)c1cc2c(=O)n(C)c3ccccc3c2n1C (configuration not stated) | -6.6% (inactive)
34 | Cn1c2ccccc2c(=O)c2c(O)cccc21 | -0.94% (inactive)
35 | CCCc1ccc(OCCNC(=O)c2ccco2)cc1 | -6.4% (inactive)
36 | COC(=O)c1ccc(-c2noc(CN(Cc3ccccn3)CC3CCCO3)n2)cc1 (configuration not stated) | -7.22% (inactive)
37 | COc1cc(/C=N/Nc2nn3cnnc3c3ccccc23)cc(OC)c1OC | -3.82% (inactive)
38 | COc1cc(NC(=O)C2=C(C)OCCS2)c(Cl)cc1C(=O)NCCN1CCN(C)CC1 | -9.7% (inactive)
39 | Nc1nnc2c(C(F)(F)F)nc3ccccc3n12 | -1.12% (inactive)
40 | Cc1cc(C)c2nc3nc(C)cc(C)c3c(N)c2c1 | -4.56% (inactive)
41 | CCC1CCCCN1CCCNC(=O)c1cc2c(Cl)nc3ccccc3c2s1 (configuration not stated) | -6.12% (inactive)
42 | Clc1cc(-c2ccc(/C=N/n3cnnc3)o2)ccc1Br | -5.72% (inactive)
43 | CCN1CCN(C(=O)Cn2nc(C)n3c(cc4c(OC)cccc43)c2=O)CC1 | -7.04% (inactive)
44 | Cn1c(=O)c2c(nc(N3CCOCC3)n2CCNC2=NCCC2)n(C)c1=O | -4.49% (inactive)
45 | COc1ccc(/C=N/N(C)C2=NS(=O)(=O)c3ccccc32)cc1OC | -6.76% (inactive)
46 | COc1cc(-c2nn3c(-c4cccc(C)c4)nnc3s2)cc(OC)c1OC | -6.23% (inactive)
47 | Cc1cccn2c(=O)c(C=O)c(Nc3ccc(S(N)(=O)=O)cc3)nc12 | -4.52% (inactive)
48 | O=C(NCCCN1CCOCC1)c1cnn2c(-c3ccccc3)cc(-c3ccccc3)nc12 | -5.7% (inactive)
49 | CCOCCCNc1c(CC)c(C)c(C#N)c2nc3ccccc3n12 | -5.82% (inactive)
50 | Cc1ccc2nc(C)c3c(c2c1)N(c1ccccc1)CC3 | -5.53% (inactive)
51 | Nc1cccc2c1C(=O)N(Cc1nnc(-c3ccccc3Br)o1)C2=O | -0.93% (inactive)
52 | Cc1cc([N+](=O)[O-])c(-c2ccc(/C=N/n3cnnc3)o2)cc1Cl | -6.25% (inactive)
